Experimental data as given in PubChem BioAssay (NCI).
The panel holds about 83,000 compounds, 20% with a hit somewhere; the sample as a whole holds those more often.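 48-hour exposure, single concentration, 96-well plates; percent growth endpoint where 0 means no net growth. Active: below 10.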 Active and inactive are the calls of the source.

Tests used:
Test in all cases: NCI-60 one-dose screen, 48 h (100 = growth as untreated, 0 = no growth, -100 = all killed)
Conditions in all cases: 10 µM unless noted
DU-145 prostate = test system: DU-145 prostate
K-562 leukemia = test system: K-562 leukemia
MALME-3M melanoma = test system: MALME-3M melanoma
MDA-MB-231 breast = test system: MDA-MB-231 breast
RXF 393 renal = test system: RXF 393 renal
SF-268 CNS = test system: SF-268 CNS
SF-295 CNS = test system: SF-295 CNS
SF-539 CNS = test system: SF-539 CNS
UACC-257 melanoma = test system: UACC-257 melanoma
M14 melanoma = test system: M14 melanoma
HCT-15 colon = test system: HCT-15 colon
HT29 colon = test system: HT29 colon
SNB-75 CNS = test system: SNB-75 CNS
SNB-19 CNS = test system: SNB-19 CNS
U251 CNS = test system: U251 CNS
PC-3 prostate = test system: PC-3 prostate
SK-MEL-5 melanoma = test system: SK-MEL-5 melanoma
UACC-62 melanoma = test system: UACC-62 melanoma
LOX IMVI melanoma = test system: LOX IMVI melanoma

Measured: growth

COc1cc(C2CC(c3cccc(Nc4ccnc5cc(Cl)ccc45)c3)=NN2c2ccccc2)cc(OC)c1OC (stereo not given)
active: UACC-62 melanoma 9.18%
inactive: DU-145 prostate 68.9% | K-562 leukemia 14% | MALME-3M melanoma 64.3% | MDA-MB-231 breast 77.7% | RXF 393 renal 93.1% | SF-268 CNS 63.2% | SF-295 CNS 31.5% | SF-539 CNS 80.7% | UACC-257 melanoma 80.1% | M14 melanoma 34.7% | HCT-15 colon 67.1% | HT29 colon 59.7% | SNB-75 CNS 79.2% | SNB-19 CNS 90.9% | U251 CNS 78.8% | PC-3 prostate 55.2% | SK-MEL-5 melanoma 62.1% | LOX IMVI melanoma 46.1%

Oc1ccc(Nc2ncnc3c2sc2ncccc23)cc1
active: SF-539 CNS 5.87% | M14 melanoma -19% | UACC-62 melanoma 3.13% | LOX IMVI melanoma 8.47%
inactive: DU-145 prostate 17.2% | K-562 leukemia 38.2% | MALME-3M melanoma 60.6% | MDA-MB-231 breast 64.4% | RXF 393 renal 35.3% | SF-268 CNS 23.7% | SF-295 CNS 15.1% | UACC-257 melanoma 36.4% | HCT-15 colon 50.9% | HT29 colon 43.4% | SNB-75 CNS 40.9% | SNB-19 CNS 27.6% | U251 CNS 24.4% | PC-3 prostate 47.4% | SK-MEL-5 melanoma 27.7%

CC[C@H](Nc1nc(C)nc(N)c1C#N)c1nc2cccc(NCc3ccc(C(=O)NO)cc3)c2c(=O)n1-c1ccccc1
inactive: DU-145 prostate 11.2% | MDA-MB-231 breast 14.7% | SF-268 CNS 12.3% | SF-295 CNS 21.5% | SF-539 CNS 14.6% | HCT-15 colon 21% | HT29 colon 14.8% | SNB-19 CNS 17.6%
active: K-562 leukemia 2.24% | MALME-3M melanoma 2.94% | RXF 393 renal -27.2% | UACC-257 melanoma -3.98% | M14 melanoma 8.71% | SNB-75 CNS 7.85% | U251 CNS 1.03% | PC-3 prostate 8.89% | SK-MEL-5 melanoma -20.4% | UACC-62 melanoma 4.19% | LOX IMVI melanoma -59.6%

CCN(C)CCCOc1ccc(/C(=C(\C)Cc2cccc(OC)c2)c2ccc(OC(C)=O)cc2)cc1
inactive: DU-145 prostate 104% | K-562 leukemia 101% | MALME-3M melanoma 97.3% | MDA-MB-231 breast 104% | RXF 393 renal 106% | SF-268 CNS 94.1% | SF-295 CNS 99.1% | SF-539 CNS 101% | UACC-257 melanoma 109% | M14 melanoma 101% | HCT-15 colon 101% | HT29 colon 102% | SNB-75 CNS 81.7% | SNB-19 CNS 102% | U251 CNS 97.1% | PC-3 prostate 98.1% | SK-MEL-5 melanoma 99.1% | UACC-62 melanoma 98.4% | LOX IMVI melanoma 97.2%

N#Cc1nc(-c2cccc(Br)c2)cc(-c2ccc(Nc3nc(N4CCCCC4)nc(N4CCCCC4)n3)cc2)c1N
active: DU-145 prostate -39% | K-562 leukemia 4.51% | MALME-3M melanoma -80.9% | MDA-MB-231 breast -67.4% | RXF 393 renal -70.9% | SF-268 CNS 5.03% | SF-539 CNS -75.9% | UACC-257 melanoma -35.8% | M14 melanoma 2.1% | HCT-15 colon -39% | HT29 colon -24.6% | SNB-75 CNS -45.1% | U251 CNS -15.8% | SK-MEL-5 melanoma -49.3% | UACC-62 melanoma -35.9% | LOX IMVI melanoma -95.7%
inactive: SF-295 CNS 82.8% | SNB-19 CNS 52.7% | PC-3 prostate 12%

C1=C\CCCCN2CC[C@H]3[C@H](CCCC/C=C\CCCN4C[C@@H](CCCCC/1)C[C@@H]3C4)C2
active: K-562 leukemia -19.5% | RXF 393 renal -43.3% | M14 melanoma 1.72% | HT29 colon 9.89%
inactive: DU-145 prostate 93.9% | MALME-3M melanoma 98.9% | MDA-MB-231 breast 73.9% | SF-268 CNS 73.8% | SF-295 CNS 51.3% | SF-539 CNS 31.3% | UACC-257 melanoma 84.7% | HCT-15 colon 25.3% | SNB-75 CNS 44.3% | SNB-19 CNS 106% | U251 CNS 72.3% | PC-3 prostate 76.7% | SK-MEL-5 melanoma 71% | UACC-62 melanoma 92% | LOX IMVI melanoma 65.5%

COc1cc(C)c2c(=O)c3c(oc2c1)C(=O)c1c(O)c(OC)cc(O)c1C3=O
inactive: DU-145 prostate 26.8% | RXF 393 renal 13.1% | SF-268 CNS 21.5% | SF-295 CNS 25.7% | UACC-257 melanoma 54% | M14 melanoma 19.3% | HT29 colon 68.1% | SNB-19 CNS 20.2% | U251 CNS 10.8% | UACC-62 melanoma 22.5%
active: K-562 leukemia -23.8% | MALME-3M melanoma -23.8% | MDA-MB-231 breast -0.877% | SF-539 CNS 5.8% | HCT-15 colon 5.54% | SNB-75 CNS -13.2% | PC-3 prostate -8.33% | SK-MEL-5 melanoma -43.8% | LOX IMVI melanoma 3.56%

Nc1nonc1-c1nc2ccccc2n1Cc1ccc(F)cc1
inactive: DU-145 prostate 80.7% | K-562 leukemia 10.6% | MALME-3M melanoma 46.2% | MDA-MB-231 breast 60% | RXF 393 renal 37.8% | SF-268 CNS 66.3% | SF-295 CNS 68.5% | SF-539 CNS 49.9% | UACC-257 melanoma 75.4% | M14 melanoma 28.2% | HCT-15 colon 30.4% | HT29 colon 17.3% | SNB-75 CNS 32.4% | SNB-19 CNS 63.8% | U251 CNS 52.3% | PC-3 prostate 61.7% | SK-MEL-5 melanoma 56.8% | UACC-62 melanoma 48.8% | LOX IMVI melanoma 49.1%

CC(=O)N(C)c1ccc(Nc2cc(C)[nH]c3ccc4ncnc4c23)cc1
inactive: DU-145 prostate 46.5% | K-562 leukemia 29.5% | MALME-3M melanoma 82.4% | MDA-MB-231 breast 87.7% | RXF 393 renal 41.7% | SF-268 CNS 55% | SF-295 CNS 76.5% | SF-539 CNS 40.7% | UACC-257 melanoma 48.2% | M14 melanoma 76.9% | HCT-15 colon 82.5% | HT29 colon 48% | SNB-75 CNS 55% | SNB-19 CNS 58.7% | U251 CNS 49.9% | PC-3 prostate 50.5% | SK-MEL-5 melanoma 51.4% | UACC-62 melanoma 62.7% | LOX IMVI melanoma 36.1%

CCC(C)C1NC(=O)c2nc(oc2-c2ccccc2)-c2csc(n2)-c2csc(n2)-c2nc(oc2C)-c2coc(n2)CNC(=O)C(C(C)CC)NC1=O (stereo not given)
active: DU-145 prostate -90.6% | K-562 leukemia -66.3% | MALME-3M melanoma -84.9% | MDA-MB-231 breast -74.4% | RXF 393 renal -72.5% | SF-268 CNS -66.9% | SF-295 CNS -78.9% | SF-539 CNS -80.5% | UACC-257 melanoma -66.2% | M14 melanoma -85.2% | HCT-15 colon -77.7% | HT29 colon -81.6% | SNB-75 CNS -86.3% | SNB-19 CNS -61.3% | U251 CNS -83.4% | PC-3 prostate -85.6% | SK-MEL-5 melanoma -91.3% | UACC-62 melanoma -70.5% | LOX IMVI melanoma -72.4%

CC1(C)CC[C@]2(C(=O)N3CCNCC3)CC[C@]3(C)C(=CC[C@@H]4[C@@]5(C)CCC(=O)C(C)(C)[C@@H]5CC[C@]43C)[C@@H]2C1
inactive: DU-145 prostate 109% | K-562 leukemia 109% | MALME-3M melanoma 112% | MDA-MB-231 breast 112% | RXF 393 renal 115% | SF-268 CNS 100% | SF-295 CNS 99.5% | SF-539 CNS 101% | UACC-257 melanoma 106% | M14 melanoma 109% | HCT-15 colon 105% | HT29 colon 107% | SNB-75 CNS 91.6% | SNB-19 CNS 98% | U251 CNS 105% | PC-3 prostate 101% | SK-MEL-5 melanoma 102% | UACC-62 melanoma 98.9% | LOX IMVI melanoma 95.7%

COc1cc2c(cc1C)NC(=O)/C2=C\c1c[nH]c2ccccc12
inactive: DU-145 prostate 78.6% | K-562 leukemia 40.6% | MALME-3M melanoma 75.9% | MDA-MB-231 breast 60.8% | RXF 393 renal 47% | SF-268 CNS 81.6% | SF-295 CNS 26.4% | SF-539 CNS 69.7% | UACC-257 melanoma 90% | M14 melanoma 80.9% | HCT-15 colon 58.4% | HT29 colon 35.4% | SNB-75 CNS 37.9% | SNB-19 CNS 84.7% | U251 CNS 61.5% | PC-3 prostate 53.3% | SK-MEL-5 melanoma 73.8% | UACC-62 melanoma 77.9% | LOX IMVI melanoma 44.9%

COc1ccc2[nH]cc(/C=C3\C(=O)Nc4ccccc43)c2c1
active: K-562 leukemia 3.31% | SNB-75 CNS 8.46%
inactive: DU-145 prostate 47.1% | MALME-3M melanoma 57.5% | MDA-MB-231 breast 38.9% | RXF 393 renal 33.3% | SF-268 CNS 62.5% | SF-295 CNS 45.5% | SF-539 CNS 25.8% | UACC-257 melanoma 28.2% | M14 melanoma 11% | HCT-15 colon 23.9% | HT29 colon 10.7% | SNB-19 CNS 73% | U251 CNS 38.8% | PC-3 prostate 45.3% | SK-MEL-5 melanoma 39.5% | UACC-62 melanoma 26% | LOX IMVI melanoma 21.1%

Cc1c(-c2ccc(-c3ccccc3F)cc2)nc2ccc(F)cc2c1C(=O)O
active: LOX IMVI melanoma 9.11%
inactive: DU-145 prostate 42.5% | K-562 leukemia 26.3% | MALME-3M melanoma 62.8% | MDA-MB-231 breast 65.2% | RXF 393 renal 37.2% | SF-268 CNS 50.7% | SF-295 CNS 22.8% | SF-539 CNS 29% | UACC-257 melanoma 19.8% | M14 melanoma 53.7% | HCT-15 colon 29% | HT29 colon 28.3% | SNB-75 CNS 60.9% | SNB-19 CNS 41% | U251 CNS 31.9% | PC-3 prostate 33.2% | SK-MEL-5 melanoma 40.4% | UACC-62 melanoma 39.5%

CNCc1ccccc1CN(CC(=O)Nc1ccc2c(c1)CC1(C2)C(=O)Nc2ncccc21)C(=O)C(C)(C)C (stereo not given)
inactive: DU-145 prostate 112% | K-562 leukemia 107% | MALME-3M melanoma 99.5% | MDA-MB-231 breast 108% | RXF 393 renal 126% | SF-268 CNS 101% | SF-295 CNS 106% | SF-539 CNS 100% | UACC-257 melanoma 102% | M14 melanoma 98.7% | HCT-15 colon 111% | HT29 colon 105% | SNB-75 CNS 83.2% | SNB-19 CNS 103% | U251 CNS 103% | PC-3 prostate 98% | SK-MEL-5 melanoma 103% | UACC-62 melanoma 99.8% | LOX IMVI melanoma 97.4%
